# Compound activity deposited in PubChem by several laboratories.
# SENP8 block-1: human SENP8 protease inhibitors, primary screen, biochemical, fluorescence, Nedd8 protein substrate, uHTS. inhibition, % at 20 µM. hit rate 0.64% among 360,000. recombinant SENP8; in the data active = inhibition mostly above about 40%, no sharp cut-off; inactive = mostly below about 27%
# HSP90 inh: HSP90 inhibitors, primary screen, cell lysate, luminescence; inhibition, % at 5.6 µM; Heat shock protein HSP 90 (rabbit reticulocyte lysate; luciferase refolding); hit rate 0.91% among 290,000; Rabbit reticulocyte lysate, luciferase refolding luminescence, 3 h;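 active = inhibition above the screen-wide mean plus 3 SD, computed separately per campaign, cut at about 16% in these data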;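 note: 0% = DMSO wells and 100% = 60 µM geldanamycin wells; inhibitors lower the luminescence because luciferase stays unfolded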
# SENP6 inh: SENP6 protease inhibitors, primary screen, biochemical, luminescence, uHTS. Sentrin-specific protease 6 (Homo sapiens), Q9GZR1. Recombinant SENP6 catalytic domain, aminoluciferin luminescence. inhibition, % at 10 µM. hit rate 1.8% among 330,000;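 active = inhibition above about 50% at the single tested dose, limit read from the data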;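 note: plate controls were DMSO wells with enzyme for no effect and DMSO wells lacking enzyme for full effect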
# Target sequence (Q9GZR1 628-1112 limits assumed): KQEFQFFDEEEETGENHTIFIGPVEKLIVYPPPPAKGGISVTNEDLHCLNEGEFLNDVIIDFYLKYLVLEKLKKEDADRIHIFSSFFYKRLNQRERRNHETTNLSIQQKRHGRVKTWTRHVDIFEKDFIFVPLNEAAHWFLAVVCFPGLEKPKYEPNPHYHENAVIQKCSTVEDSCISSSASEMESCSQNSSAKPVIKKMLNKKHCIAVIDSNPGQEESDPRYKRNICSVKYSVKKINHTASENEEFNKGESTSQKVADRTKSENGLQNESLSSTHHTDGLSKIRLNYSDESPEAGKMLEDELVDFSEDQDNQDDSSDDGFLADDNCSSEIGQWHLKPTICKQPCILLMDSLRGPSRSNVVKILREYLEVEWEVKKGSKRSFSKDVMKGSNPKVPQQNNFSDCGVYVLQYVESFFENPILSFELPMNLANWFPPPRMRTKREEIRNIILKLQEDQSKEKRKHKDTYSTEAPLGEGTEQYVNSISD
# SENP7 inh: SENP7 protease inhibitors, primary screen, biochemical, luminescence, uHTS; inhibition, % at 5 µM; hit rate 1.5% among 330,000; Sentrin-specific protease 7 (Homo sapiens), Q9BQF6; recombinant SENP7, Z-RLRGG-aminoluciferin luminescence, 40 min; AID 434973, 2010;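 active = inhibition above about 50% at the single test dose, limit read from the data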;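 note: plate controls were DMSO with enzyme for no effect and no enzyme buffer wells for full effect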
# SENP8 block-2: SENP8 protease inhibitors, primary screen, biochemical, luminescence; purified SENP8, Z-RLRGG-aminoluciferin cleavage; inhibition, % at 10 µM; hit rate 1.2% among 330,000; in the data active = inhibition above about 50%
# SENP8 conf: human SENP8 protease inhibitors, confirmation, biochemical, Nedd8 protein substrate, single concentration; purified SENP8, Nedd8-AMC/pro-Nedd8 cleavage fluorescence, 30 min; hit rate 15% among 1,400; inhibition, % at 25 µM; shares compounds with SENP8 block-1; in the data active = inhibition mostly above about 39%, no sharp cut-off; inactive = mostly below about 34%
# Numbers without * were called inactive; x = no result shown. Only some compounds are listed: those with a hit (about 2.7% of all), similar ones and a draw of the others.
SMILES,SENP8 block-1,HSP90 inh,SENP6 inh,SENP7 inh,SENP8 block-2,SENP8 conf
C/C(=N\NC(=O)C(O)c1ccccc1)c1ccc(Cl)s1 (configuration not stated),9,0,-5,-5,-1,x
c1ccc(CN(Cc2cccs2)C(c2cccs2)c2nnnn2C2CCCC2)cc1 (configuration not stated),43*,2,-2,-2,-6,12
C=CC(C)(O)CCC=C(C)C (configuration not stated),41*,x,-2,-6,8,17
CCN1C(=S)SC(=O)C1=C1C=C(C)OC(C)=C1,48*,5,-14,-4,-20,6
CC(=O)Nc1ccc2c(c1)CCCC2,11,1,4,12,1,x
Cc1ccc(S(=O)(=O)N2CCOCC2)cc1NC(=O)COc1ccc2c(C)cc(=O)oc2c1,-411,4,1,3,-2,x
O=C(Nc1ccccc1)Nc1ccc(Br)cc1F,11,-2,13,28,10,x
Cc1c(N=C2N=C(NC(=O)c3cccs3)c3ccccc32)c(=O)n(-c2ccccc2)n1C,60*,-4,1,4,8,17
O=C(CSc1ccccc1)Nc1nnc(COc2ccc(Cl)cc2)s1,11,4,7,1,2,x
COc1ccc(C(=O)N/N=C/c2ccc(OC)c(COc3ccc(F)cc3)c2)cc1,-80,1,-6,12,-6,x
Nn1c(-c2ccccc2Cl)nnc1-c1ccccc1Cl,40*,0,13,9,-6,9
COC(=O)[C@@]1(Cc2ccc(F)cc2)[C@H]2c3cc(C(=O)N4CCCC4)n(CCO)c3C[C@H]2CN1C(=O)c1ccccc1,x,-1,-19,-5,-6,x
Cc1ccc(NC(=O)CSCc2c(C)noc2C)cc1C,40*,-1,-17,-11,-7,25
Cc1cc(C(=O)OCC(=O)NCc2ccc3c(c2)OCO3)c2ccccc2n1,-6,2,-13,6,-1,x
CCC(=O)N(CCC(Cc1ccccc1)c1ccc2c(c1)OCO2)Cc1ccccc1F (configuration not stated),40*,1,7,2,8,14
NC(=S)N=Nc1c(O)[nH]c2ccccc12,17,1,4,-1,2,x
Cc1cc(C)cc(NC(=O)CN(C)S(=O)(=O)c2cnc[nH]2)c1,42*,3,0,1,-6,-5
COc1cc2c(cc1OC)CN(C(=S)NC(=O)c1ccccc1)CC2,8,4,0,4,4,x
O=C(NC(=S)NNS(=O)(=O)c1ccccc1)c1ccc([N+](=O)[O-])cc1,11,-5,-8,-2,-6,x
CCc1ccc(NC(=O)NCCN2CCc3ccccc3C2)cc1,45*,-1,0,-2,-4,16
O=C(CC(Nc1cccc(Cl)c1Cl)C(=O)O)c1ccccc1 (configuration not stated),-1,-1,2,5,-3,x
CCCOC(=O)c1[nH]c2c(c1C)C(=O)CC(c1ccc(OC)c(OC)c1)C2 (configuration not stated),2,-3,-13,1,5,x
O=C(Nc1ccc([N+](=O)[O-])cc1)Nc1ccc(N2CCOCC2)c2nonc12,46*,-4,8,12,6,21
Cc1ccc(-n2[nH]c(C)c(/C=N/Nc3ccc([N+](=O)[O-])cc3[N+](=O)[O-])c2=O)cc1C,40*,7,-1,5,9,29
COC(=O)c1c(NC(=O)c2ccc(C)o2)sc2c1CCCCC2,-294,0,-19,-4,-12,x
SMILES,SENP8 block-1,HSP90 inh,SENP6 inh,SENP7 inh,SENP8 block-2,SENP8 conf
COc1ccccc1NC(=O)c1cn(C)c(=O)c2cc(OC)c(OC)cc12,42*,1,-9,-10,-7,63*
O=C1CCC[C@H]2c3[nH]c4ccccc4c3CCN12,68*,x,-10,7,3,6
COc1ccc(Cl)cc1NC(=O)c1[nH]c(C)c(C(C)=O)c1C,-7,-7,-33,5,3,x
O=c1c(-c2ccc(O)cc2O)coc2cc(O)cc(O)c12,55*,2,8,-3,4,22
O=C(Nc1cc(-c2ccccc2)[nH]n1)c1ccc(Cl)cc1,40*,-2,69*,67*,47,2
CCOc1ccc(N=C(C)c2ccccc2O)cc1,42*,-5,-20,4,-12,17
C/C(=N\NC(=O)c1[nH]c2c([N+](=O)[O-])cc(C)cc2c1-c1ccccc1)c1cccnc1,60*,0,-8,4,3,13
Cc1[nH][nH]c(=O)c1C(c1ccc(-c2ccc(F)cc2)o1)c1c(C)[nH][nH]c1=O,75*,5,13,-1,3,72*
CCC(=O)N1CCN(c2ccc(NC(=O)c3ccc([N+](=O)[O-])o3)cc2)CC1,43*,5,x,x,x,26
COc1ccc(C(=O)Nc2ccccc2C(=O)Nc2cccc(C)n2)cc1,-45,5,11,0,-14,x
Cc1[nH]nc2c1C(CC(C)C)C(C#N)=C(N)O2 (configuration not stated),-14,3,-15,-7,-6,x
CCN1CCN(CC(=O)N/N=C/c2ccc(F)cc2F)CC1,32,1,8,3,2,x
COc1ccc(CCNC(=O)CCC(=O)N2CCN(S(=O)(=O)c3ccc(Cl)cc3)CC2)cc1OC,44*,-8,-17,-5,2,8
COc1ccc(CNC(=O)[C@H](C)N2C(=O)N3CCc4c([nH]c5ccccc45)[C@@]3(C)C2=O)cc1OC,51*,-4,-3,4,-2,-5
Cc1cccc(-c2noc(-c3ccc(Cl)cc3[N+](=O)[O-])n2)c1,19,2,39,39,7,x
COc1ccc(S(=O)(=O)N2CCOCC2)cc1NC(=O)COC(=O)C1=COCCO1,41*,0,-12,-6,-4,11
CC(C)(C)c1cc(NC(=O)C2CCCO2)no1 (configuration not stated),13,6,21,9,-3,x
COc1cc2ccccc2cc1C(=O)N(CCN(C)C)c1nc2ccc(Br)cc2s1,2,3,7,0,10,x
Cc1cc(C(=O)N/N=C/c2ccc([N+](=O)[O-])s2)c2ccccc2n1,46*,-3,32,0,8,28
O=C(CC(C(=O)O)C1CCCO1)NCCc1ccc2c(c1)OCO2 (configuration not stated),-6,1,-1,-8,-1,x
COc1ccc(CCNC(=O)C2CCN(S(=O)(=O)c3cnc[nH]3)CC2)cc1OC,40*,2,-2,0,6,18
O=C(Cn1c(CSc2ccccc2)nc2ccccc21)Nc1ccccc1,x,2,x,x,x,x
